This passage reports outcome and AC50 results from PubChem BioAssay (EPA / NIEHS).

Results filed as inconclusive are left out. Calls of active or inactive are those of the source. Rule for the calls, unless noted: active = hit-call score of the fitted dose curve at least 0.9, where 1 is the maximum; inactive = score below 0.9.

Assay [1] deals with Nuclear respiratory factor 1 (Homo sapiens) (UniProt Q16656). The assay is described as follows: ATG_NRF1_CIS: Attagene CIS-FACTORIAL HepG2 Assay for human Nuclear Respiratory Factor 1 (NRF1) Orphan Gene (AID 2282987). The settings on record: HepG2 NRF1 cis-element reporter, Attagene multiplex; actives raise or lower the signal. In outline: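 Endogenous NRF1-driven reporter transcription measured in transiently transfected human HepG2 liver cells. Readout: reporter mRNA by RT-PCR and capillary electrophoresis with fluorescence detection, 24 h post-dosing. Gain or loss of signal fitted relative to DMSO baseline.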
Sequence of Nuclear respiratory factor 1 (Homo sapiens) (Q16656 whole entry, looked up): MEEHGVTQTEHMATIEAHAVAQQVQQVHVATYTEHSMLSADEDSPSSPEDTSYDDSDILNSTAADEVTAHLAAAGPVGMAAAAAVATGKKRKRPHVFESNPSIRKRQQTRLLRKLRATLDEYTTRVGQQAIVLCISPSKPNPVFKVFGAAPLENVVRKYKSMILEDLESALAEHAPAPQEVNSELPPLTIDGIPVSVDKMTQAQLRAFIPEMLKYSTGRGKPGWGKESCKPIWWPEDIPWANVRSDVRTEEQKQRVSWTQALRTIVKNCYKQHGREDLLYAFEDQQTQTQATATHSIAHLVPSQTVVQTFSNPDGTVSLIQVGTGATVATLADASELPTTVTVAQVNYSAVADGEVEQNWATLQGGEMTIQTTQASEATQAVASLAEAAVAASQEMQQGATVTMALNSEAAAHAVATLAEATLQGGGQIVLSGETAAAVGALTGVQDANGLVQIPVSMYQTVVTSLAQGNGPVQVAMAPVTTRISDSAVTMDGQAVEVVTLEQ

A short description of assay [2]: ATG_NFI_CIS: Attagene CIS-FACTORIAL HepG2 Assay for human Nuclear Factor I (NFI) (AID 2282989). Conditions: HepG2 cis-regulatory reporter, NFI response element transcription; actives raise or lower the signal. In outline:
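After transient transfection of HepG2 with cis-promoter reporter constructs and 24 h dosing, RNA is reverse-transcribed, amplified, 6-FAM end-labelled and HpaI-digested before capillary analysis. Bidirectional curve fitting against DMSO.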

For assay [3], the target named is Myc proto-oncogene protein (Homo sapiens) (UniProt P01106). The assay is described as follows: ATG_Myc_CIS: Attagene CIS-FACTORIAL HepG2 Assay for human Myelocytomatosis (Myc) Proto-Oncogene Transcription Factor (AID 2282990). Conditions: HepG2, Attagene cis-reporter transcription factor activity; actives raise or lower the signal. The method in brief:
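Cells of the HepG2 human liver line bear multiple cis-driven reporter transcription units. Reporter mRNA after 24 h exposure is reverse-transcribed, amplified, labelled and resolved by capillary electrophoresis, with gain- or loss-of-signal fitting relative to DMSO.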

The nature of assay [4]: ATG_NF_kB_CIS: Attagene CIS-FACTORIAL HepG2 Assay for human Nuclear Factor Kappa B (NF-kB) (AID 2282991). The settings on record: HepG2 Attagene cis-factorial NF-kB reporter mRNA; actives raise or lower the signal. The method in brief:
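Read-out: reporter transcript levels quantified by RT-PCR plus capillary electrophoresis of 6-FAM-labelled, HpaI-cut fragments. Transfected HepG2 cells, 24 h compound exposure, endogenous NF-kB-driven cis element; gain or loss scored versus DMSO.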

Assay [5] in a line: ATG_NRF2_ARE_CIS: Attagene CIS-FACTORIAL HepG2 Assay for human Nuclear Factor Erythroid 2 Related Factor 2 (NFR2) response to Antioxidant Response Elements (ARE) (AID 2282992). Conditions: HepG2 Attagene ARE/NRF2 reporter, transcription factor activity; actives raise or lower the signal. The method in brief:
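Endogenous transcription factor activity in human liver HepG2 cells is tracked via a cis-element-driven reporter within a multiplexed set. mRNA induction is read by RT-PCR and capillary electrophoresis after 24 h, with DMSO as baseline.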

Assay [6] is described as follows: ATG_Oct_MLP_CIS: Attagene CIS-FACTORIAL HepG2 Assay for human Octamer-Binding Transcription Factor (Oct) (AID 2282993). The settings on record: HepG2 Attagene cis-factorial Oct reporter, mRNA; actives raise or lower the signal. In outline:
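Cells of the HepG2 line express promoter-controlled reporter sequences whose mRNA levels, after 24 h treatment, are measured by RT-PCR and capillary electrophoresis. Increases and decreases are scored relative to DMSO.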

The target in assay [7] is Cellular tumor antigen p53 (Homo sapiens) (UniProt P04637). The assay is described as follows: ATG_p53_CIS: Attagene CIS-FACTORIAL HepG2 Assay for human p53 Transcription Factor (AID 2282994). The settings on record: HepG2 p53 cis-element reporter, Attagene mRNA; actives raise or lower the signal. The method in brief:
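Steps: transfect HepG2 with multiplexed cis reporter constructs; dose chemicals 24 h; extract RNA, reverse-transcribe, PCR-amplify reporter sequences; FAM-label, HpaI-digest, resolve fragments by CE. Activity fitted both directions relative to DMSO.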

For assay [8], the target named is human Peroxisome Proliferator-activated Receptor alpha (PPARa), PPARA (gene 5465) (UniProt Q07869). The assay is described as follows: ATG_PPARa_TRANS: Attagene TRANS-FACTORIAL HepG2 Assay for human Peroxisome Proliferator-activated Receptor alpha (PPARa) (AID 2283001; active = hit-call score of the fitted dose curve at least 0.9, where 1 is the maximum). In outline:
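Reporter transcripts quantified by RT-PCR plus capillary electrophoresis after 24 h treatment, fitted upward relative to DMSO. Cells: human HepG2 transiently carrying multiple GAL4-UAS reporter units driven by NR-Gal4 chimeras.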

In assay [9] the target is human Retinoic Acid Receptor beta (RARb), RARB (gene 5915) (UniProt P10826). The assay is described as follows: ATG_RARb_TRANS: Attagene TRANS-FACTORIAL HepG2 Assay for human Retinoic Acid Receptor beta (AID 2283004; active = hit-call score of the fitted dose curve at least 0.9, where 1 is the maximum). The method in brief:
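Transient transfection of HepG2 with multiple reporter units → chemical dosing, 24 h → total RNA isolation → RT with oligo(dT) → reporter-specific PCR, 6-FAM primer extension, HpaI digest → capillary electrophoresis. Positive direction vs DMSO control.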

In assay [10] the target is Peroxisome proliferator-activated receptor gamma (Homo sapiens) (UniProt P37231). The assay is described as follows: ATG_PPARg_TRANS: Attagene TRANS-FACTORIAL HepG2 Assay for human Peroxisome Proliferator-activated Receptor-gamma (PPARg) (AID 2283007; active = hit-call score of the fitted dose curve at least 0.9, where 1 is the maximum). The method in brief: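 Read-out: reporter mRNA induction, detected by fluorescence after RT-PCR and capillary electrophoresis. Transiently transfected human HepG2 liver cells carrying a chimeric NR-Gal4 construct were dosed for 24 h; activity was fitted upward relative to DMSO.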
Sequence of Peroxisome proliferator-activated receptor gamma (Homo sapiens) (P37231 whole entry, looked up, the tested form may be a part): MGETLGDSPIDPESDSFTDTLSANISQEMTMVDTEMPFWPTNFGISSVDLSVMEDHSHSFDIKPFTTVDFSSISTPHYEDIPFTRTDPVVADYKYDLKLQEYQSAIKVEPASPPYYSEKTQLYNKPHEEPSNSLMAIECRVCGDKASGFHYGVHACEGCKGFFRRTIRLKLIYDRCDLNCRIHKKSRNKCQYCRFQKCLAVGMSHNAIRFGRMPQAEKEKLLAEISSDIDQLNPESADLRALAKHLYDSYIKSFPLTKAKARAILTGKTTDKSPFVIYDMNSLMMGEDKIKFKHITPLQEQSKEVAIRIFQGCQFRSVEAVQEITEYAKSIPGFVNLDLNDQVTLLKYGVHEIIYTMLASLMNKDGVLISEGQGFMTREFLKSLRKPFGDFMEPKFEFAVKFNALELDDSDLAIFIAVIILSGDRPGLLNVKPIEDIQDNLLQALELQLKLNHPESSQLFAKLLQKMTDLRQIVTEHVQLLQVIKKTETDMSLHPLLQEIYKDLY

Assay [11] concerns the target Nuclear receptor subfamily 1 group I member 2 (Homo sapiens) (UniProt O75469). The assay is described as follows: ATG_PXR_TRANS: Attagene TRANS-FACTORIAL HepG2 Assay for human Pregnane X Receptor (PXR) (AID 2283008; active = hit-call score of the fitted dose curve at least 0.9, where 1 is the maximum). The method in brief:
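HepG2 transfected (FuGene 6) with GAL4-UAS reporter units + PXR-Gal4 chimera; dosed 24 h. Total RNA → oligo(dT) RT → PCR → 6-FAM primer extension → HpaI cut → CE. Gain-of-signal vs DMSO.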

Assay [12] addresses human Peroxisome Proliferator-activated Receptor delta (PPARd), PPARD (gene 5467) (UniProt Q03181). The assay is described as follows: ATG_PPARd_TRANS: Attagene TRANS-FACTORIAL HepG2 Assay for human Peroxisome Proliferator-activated Receptor delta (PPARd) (AID 2283002; active = hit-call score of the fitted dose curve at least 0.9, where 1 is the maximum). The method in brief:
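Cell-based TRANS reporter: HepG2, transient MRTU transfection, 24 h exposure. Readout = reporter mRNA (RT-PCR/CE, 6-FAM). Gain-of-signal fit vs DMSO control.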

Assay [13] concerns the target Retinoic acid receptor alpha (Homo sapiens) (UniProt P10276). The assay is described as follows: ATG_RARa_TRANS: Attagene TRANS-FACTORIAL HepG2 Assay for human Retinoic Acid Receptor alpha (RARa) (AID 2283005; active = hit-call score of the fitted dose curve at least 0.9, where 1 is the maximum). In outline:
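Reporter transcripts, measured by RT-PCR with fluorescent labeling and capillary electrophoresis after 24 h dosing, reflect activity of an exogenous human RARa–GAL4 fusion in transiently transfected HepG2. Fitted for increase relative to DMSO.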

Assay [14] concerns the target human Retinoic Acid Receptor gamma (RARg), RARG (gene 5916) (UniProt P13631). The assay is described as follows: ATG_RARg_TRANS: Attagene TRANS-FACTORIAL HepG2 Assay for human Retinoic Acid Receptor gamma (RARg) (AID 2283009; active = hit-call score of the fitted dose curve at least 0.9, where 1 is the maximum). In outline: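 TRANS format measured activity of exogenous NR-GAL4 fusion (RARg) in transfected HepG2 liver cells after 24 h dosing. Induced reporter RNA was detected by RT-PCR/capillary electrophoresis fluorescence, analysed in the positive direction against DMSO.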

Sequence of Nuclear receptor subfamily 1 group I member 2 (Homo sapiens) (O75469 whole entry, looked up, the tested form may be a part): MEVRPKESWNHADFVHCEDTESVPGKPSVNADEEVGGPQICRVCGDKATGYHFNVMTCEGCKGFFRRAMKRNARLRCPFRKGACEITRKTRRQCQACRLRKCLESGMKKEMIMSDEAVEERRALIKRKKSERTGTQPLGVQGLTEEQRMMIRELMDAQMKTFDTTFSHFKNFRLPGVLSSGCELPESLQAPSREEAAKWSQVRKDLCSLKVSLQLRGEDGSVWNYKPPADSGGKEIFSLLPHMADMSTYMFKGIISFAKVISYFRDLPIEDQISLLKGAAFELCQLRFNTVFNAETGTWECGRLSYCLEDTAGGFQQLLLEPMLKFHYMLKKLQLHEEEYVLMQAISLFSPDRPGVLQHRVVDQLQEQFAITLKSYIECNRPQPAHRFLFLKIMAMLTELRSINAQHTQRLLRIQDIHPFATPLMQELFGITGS
Sequence of human Peroxisome Proliferator-activated Receptor delta (PPARd), PPARD (gene 5467) (Q03181 whole entry, looked up): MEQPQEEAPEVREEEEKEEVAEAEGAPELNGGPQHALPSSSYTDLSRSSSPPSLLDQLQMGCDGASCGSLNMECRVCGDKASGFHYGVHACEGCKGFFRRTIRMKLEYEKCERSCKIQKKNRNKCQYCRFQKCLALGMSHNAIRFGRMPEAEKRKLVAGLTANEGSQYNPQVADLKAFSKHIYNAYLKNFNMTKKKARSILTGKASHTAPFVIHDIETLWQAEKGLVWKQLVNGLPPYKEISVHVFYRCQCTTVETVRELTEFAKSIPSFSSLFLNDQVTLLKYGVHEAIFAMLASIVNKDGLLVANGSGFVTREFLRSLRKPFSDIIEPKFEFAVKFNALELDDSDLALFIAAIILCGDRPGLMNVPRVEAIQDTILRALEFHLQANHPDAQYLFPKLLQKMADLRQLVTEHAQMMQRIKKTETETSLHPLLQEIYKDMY
Sequence of Myc proto-oncogene protein (Homo sapiens) (P01106 whole entry, looked up): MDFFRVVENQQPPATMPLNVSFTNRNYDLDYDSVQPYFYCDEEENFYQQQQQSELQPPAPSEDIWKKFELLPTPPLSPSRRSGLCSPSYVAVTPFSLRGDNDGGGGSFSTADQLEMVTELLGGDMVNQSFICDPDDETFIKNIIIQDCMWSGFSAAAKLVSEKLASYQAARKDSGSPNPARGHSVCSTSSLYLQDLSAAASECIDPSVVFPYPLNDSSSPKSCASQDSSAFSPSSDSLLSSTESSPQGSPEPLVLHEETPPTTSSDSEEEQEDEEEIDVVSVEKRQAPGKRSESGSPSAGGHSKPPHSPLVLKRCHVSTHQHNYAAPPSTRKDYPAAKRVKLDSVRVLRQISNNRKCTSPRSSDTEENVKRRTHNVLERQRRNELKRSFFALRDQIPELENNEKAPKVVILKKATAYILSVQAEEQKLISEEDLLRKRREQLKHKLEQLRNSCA
Sequence of human Peroxisome Proliferator-activated Receptor alpha (PPARa), PPARA (gene 5465) (Q07869 whole entry, looked up, the tested form may be a part): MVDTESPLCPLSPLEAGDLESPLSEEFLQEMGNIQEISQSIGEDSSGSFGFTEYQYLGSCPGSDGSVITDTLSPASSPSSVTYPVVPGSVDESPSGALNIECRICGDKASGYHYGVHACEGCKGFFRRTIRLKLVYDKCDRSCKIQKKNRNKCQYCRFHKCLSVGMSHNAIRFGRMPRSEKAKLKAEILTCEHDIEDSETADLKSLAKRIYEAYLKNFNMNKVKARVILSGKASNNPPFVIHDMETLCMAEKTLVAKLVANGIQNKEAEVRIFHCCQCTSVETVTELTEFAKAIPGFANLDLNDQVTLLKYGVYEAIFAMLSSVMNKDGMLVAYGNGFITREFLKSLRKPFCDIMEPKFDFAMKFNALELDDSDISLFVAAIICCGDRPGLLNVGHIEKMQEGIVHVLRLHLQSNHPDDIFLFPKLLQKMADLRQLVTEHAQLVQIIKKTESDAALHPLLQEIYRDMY
Sequence of human Retinoic Acid Receptor beta (RARb), RARB (gene 5915) (P10826 whole entry, looked up): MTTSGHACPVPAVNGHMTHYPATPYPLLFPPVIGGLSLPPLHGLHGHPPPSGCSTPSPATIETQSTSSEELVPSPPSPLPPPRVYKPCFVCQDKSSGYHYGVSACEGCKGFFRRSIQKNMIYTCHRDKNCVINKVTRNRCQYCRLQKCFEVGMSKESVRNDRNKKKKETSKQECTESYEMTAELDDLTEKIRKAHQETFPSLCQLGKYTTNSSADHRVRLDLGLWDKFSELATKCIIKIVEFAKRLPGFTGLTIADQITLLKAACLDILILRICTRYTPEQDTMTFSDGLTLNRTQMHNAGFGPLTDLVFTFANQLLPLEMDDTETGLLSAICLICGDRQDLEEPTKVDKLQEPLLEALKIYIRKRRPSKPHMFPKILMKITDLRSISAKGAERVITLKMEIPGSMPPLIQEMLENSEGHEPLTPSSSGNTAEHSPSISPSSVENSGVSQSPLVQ
Sequence of Retinoic acid receptor alpha (Homo sapiens) (P10276 whole entry, looked up, the tested form may be a part): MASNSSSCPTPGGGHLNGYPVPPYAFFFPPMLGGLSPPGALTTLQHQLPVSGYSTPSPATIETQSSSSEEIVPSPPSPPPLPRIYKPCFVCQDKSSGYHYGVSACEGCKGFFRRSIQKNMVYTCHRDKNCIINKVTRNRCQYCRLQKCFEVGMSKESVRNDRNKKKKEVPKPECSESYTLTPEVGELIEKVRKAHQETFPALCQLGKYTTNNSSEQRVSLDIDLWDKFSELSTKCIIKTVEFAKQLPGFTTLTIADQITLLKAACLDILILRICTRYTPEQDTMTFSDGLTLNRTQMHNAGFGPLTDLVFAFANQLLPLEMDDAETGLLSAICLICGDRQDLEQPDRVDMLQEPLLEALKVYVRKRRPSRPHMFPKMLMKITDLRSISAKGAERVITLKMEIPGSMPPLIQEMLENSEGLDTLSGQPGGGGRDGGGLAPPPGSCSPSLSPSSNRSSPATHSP
Sequence of human Retinoic Acid Receptor gamma (RARg), RARG (gene 5916) (P13631 whole entry, looked up, the tested form may be a part): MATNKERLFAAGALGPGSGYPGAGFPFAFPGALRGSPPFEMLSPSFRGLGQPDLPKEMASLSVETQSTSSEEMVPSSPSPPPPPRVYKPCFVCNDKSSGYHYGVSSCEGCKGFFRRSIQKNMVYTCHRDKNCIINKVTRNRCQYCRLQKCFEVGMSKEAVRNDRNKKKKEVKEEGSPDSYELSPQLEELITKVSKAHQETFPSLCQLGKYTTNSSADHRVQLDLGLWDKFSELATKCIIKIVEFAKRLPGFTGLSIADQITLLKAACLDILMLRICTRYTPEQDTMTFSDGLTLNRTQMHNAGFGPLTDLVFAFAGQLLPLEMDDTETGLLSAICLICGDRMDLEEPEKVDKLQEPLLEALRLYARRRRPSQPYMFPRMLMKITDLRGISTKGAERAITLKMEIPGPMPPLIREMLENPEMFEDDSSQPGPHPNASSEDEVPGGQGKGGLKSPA
Sequence of Cellular tumor antigen p53 (Homo sapiens) (P04637 whole entry, looked up, the tested form may be a part): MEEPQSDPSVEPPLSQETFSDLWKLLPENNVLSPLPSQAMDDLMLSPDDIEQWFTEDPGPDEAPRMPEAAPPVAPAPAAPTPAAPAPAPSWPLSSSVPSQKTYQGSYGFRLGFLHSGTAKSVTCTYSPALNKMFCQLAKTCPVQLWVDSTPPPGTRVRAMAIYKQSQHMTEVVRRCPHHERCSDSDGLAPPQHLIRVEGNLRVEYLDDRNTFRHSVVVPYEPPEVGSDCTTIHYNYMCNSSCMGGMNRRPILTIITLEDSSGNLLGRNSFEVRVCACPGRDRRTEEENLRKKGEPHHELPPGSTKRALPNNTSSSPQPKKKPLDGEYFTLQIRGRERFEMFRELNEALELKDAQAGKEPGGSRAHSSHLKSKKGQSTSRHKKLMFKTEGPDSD

For the compound `C#CC(O)CCC` (stereo not given), the compound was called inactive in assay [1], in assay [2], in [3], in assay [4], in assay [5] and in assay [6]. For the same compound, the compound was classed as inactive in [7], in assay [8], in assay [9], in assay [10] and in assay [11].

As to `Oc1ccc2c(c1)CCC2`, the compound was called inactive in [1], in assay [2], in [3], in assay [4], in assay [5] and in assay [6]. Besides, the compound was called inactive in [7], in [8], in [12], in [9], in [13] and in assay [10]. Also, the call in assay [11] and in assay [14] was inactive.

In the case of `c1ccc(C[P+](c2ccccc2)(c2ccccc2)c2ccccc2)cc1`, the call in assay [1], in assay [2], in [3], in assay [4], in assay [6] and in [7] was inactive. The outcome in assay [8], in assay [9], in assay [13], in assay [10], in assay [11] and in assay [14] was inactive. Further, in assay [5], the AC50 is 55.7 µM (active).

In the case of `F[Si-2](F)(F)(F)(F)F`, the call in assay [1], in assay [2], in assay [3], in [4], in [5] and in assay [6] was inactive. Besides, the compound was called inactive in assay [7], in assay [8], in assay [12], in assay [9] and in assay [11].

For `OCC1CCCO1` (stereo not given), the call in [1], in assay [2], in assay [3], in assay [4], in [5] and in [6] was inactive. The result in assay [7], in [12], in assay [9], in [11] and in assay [14] was inactive.

Take `CCOC(OCC)OCC`: the call in [1], in assay [2], in [3], in assay [4], in assay [5] and in [6] was inactive. Besides, the result in [7], in assay [12], in [13] and in assay [10] was inactive.

For orientation: AC50 means the concentration at which the activity in the assay is half-maximal.
